Results taken from article PMC7819943, “Rice protein-binding microarrays: a tool to detect cis-acting elements near promoter regions in rice”.
In all, about 35,000 sequences were measured (“fluorescence intensity (a.u.)”: median about 10,000, highest 2% from about 52,000 on). For the sample, the highest values were picked, then their nearest neighbours and some sequences at random.

The sequences below were run against T1, OsWOX13 (Oryza sativa, UniProt Q5QMM3 1-267) (assay: protein-binding microarray (RPBM); PBS, 2% BSA, 51.3 ng/ul salmon testes DNA, 50 uM zinc acetate, 200 nM TF, 25 C, 1 h; high values mean tight binding). Settings: protein: recombinant; tags: N-terminal polyhistidine and DsRed monomer fusion (pET32a); label: CyDye5-dUTP incorporated in the synthesized complementary strand; 3' TTTTT single-stranded linker to array surface; dsDNA, one strand shown.
T1 sequence: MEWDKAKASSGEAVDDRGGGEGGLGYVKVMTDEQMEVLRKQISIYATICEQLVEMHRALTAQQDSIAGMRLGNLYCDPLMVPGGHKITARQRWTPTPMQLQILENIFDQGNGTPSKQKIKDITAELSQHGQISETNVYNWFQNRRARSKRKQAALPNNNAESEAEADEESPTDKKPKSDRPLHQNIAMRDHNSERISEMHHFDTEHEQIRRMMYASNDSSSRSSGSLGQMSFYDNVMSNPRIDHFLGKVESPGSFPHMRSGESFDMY
How it was run: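 In PBS with 2% BSA, salmon testes DNA and 50 µM zinc acetate, 200 nM protein was incubated on a custom Agilent array at 25 °C for 1 h and then washed off. The array had been made double-stranded by primer extension with Cy5-dUTP and blocked with 2% BSA. The proteins were transcription factors fused N-terminally to polyhistidine and DsRed, expressed in E. coli BL21-CodonPlus and purified on Ni–NTA. The binding signal is per-feature fluorescence intensity (arbitrary units) from an Axon 4000B scanner.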
With “CTTGATTGACGACCATCTCGTGGTTACCAATTCCATCACCCGGAGTCACCTAGTGCAG” the binding signal was 60000 fluorescence intensity (a.u.).
In the case of “TTCAGTTTCTAGCTGGAAGAGACCTCCTATCATATATTTCCGGAGTCACCTAGTGCAG”, the binding signal is reported as 53600 fluorescence intensity (a.u.).
With “TTATGATTATTTTAGAATTTTCAAAATCATGGAATATAATCGGAGTCACCTAGTGCAG” the binding signal was 7490 fluorescence intensity (a.u.).
“GGCAAATTAACCAAGTTAGCTGCAGCTGCAGCTGGGATGGCGGAGTCACCTAGTGCAG” was tested, and the binding signal was 9780 fluorescence intensity (a.u.).
With “CCGACCCGTTGGATTGATAAAACCAACTGCTTCCCGCTCCCGGAGTCACCTAGTGCAG” the binding signal was 6190 fluorescence intensity (a.u.).
With “CTTAATTGCGCGCGAATGGAGTAATACTAGTACTAGTATACGGAGTCACCTAGTGCAG” the binding signal was 15100 fluorescence intensity (a.u.).
“TTACACTGATTGATGCTCCACATGAACACCACATGCATTTCGGAGTCACCTAGTGCAG” was tested, and the binding signal was 32600 fluorescence intensity (a.u.).
In the case of “TGGGTAGGGGCAGTTAATTGGGAGGGAATTCCTCCTTCACCGGAGTCACCTAGTGCAG”, the binding signal is reported as 8890 fluorescence intensity (a.u.).
With “ATTTGATTTGATCACAACACATTAGCTTGGTTGCTCCATGCGGAGTCACCTAGTGCAG” the binding signal was 41800 fluorescence intensity (a.u.).
In the case of “TATTTTCAATTATAGGTCTAATTGTTTTATTTAGGTGATTCGGAGTCACCTAGTGCAG”, the binding signal is reported as 20500 fluorescence intensity (a.u.).
For “TATTAATTAATTAACCTTAATTAATAAACAGGCAAAAGAACGGAGTCACCTAGTGCAG”, the binding signal was 40700 fluorescence intensity (a.u.).
In the case of “ATTTGATTTAAAACCTCAGTTTTCGATTGAGAGAAAATATCGGAGTCACCTAGTGCAG”, the binding signal is reported as 4350 fluorescence intensity (a.u.).
In the case of “GAAATAATTAATCAATTAACGCTGATGTGTGAGCTGCGTACGGAGTCACCTAGTGCAG”, the binding signal is reported as 53800 fluorescence intensity (a.u.).
For “CTTGATTAGAATGTTTAATAACTTGTATCCGTCATGCCTGCGGAGTCACCTAGTGCAG”, the binding signal was 60200 fluorescence intensity (a.u.).
In the case of “CATGGATAATTTGTTTTGGAGTGACACACTGACACTGATGCGGAGTCACCTAGTGCAG”, the binding signal is reported as 9780 fluorescence intensity (a.u.).
For “ATATAATAATAGATAGATAGATAGATAGATAGATAGATAGCGGAGTCACCTAGTGCAG”, the binding signal was 49300 fluorescence intensity (a.u.).
“ATGCCATCCAATCAAGCCACGACGATCCACAGCCATAGTGCGGAGTCACCTAGTGCAG” was tested, and the binding signal was 11500 fluorescence intensity (a.u.).
For “GCTGGTTTGATTAGATCTTCATCCCACGTGGCATTGACGTCGGAGTCACCTAGTGCAG”, the binding signal was 17200 fluorescence intensity (a.u.).
“ACCGTGATTACGGTAATTGGAAATATAAAAGAGATGGGAGCGGAGTCACCTAGTGCAG” was tested, and the binding signal was 56800 fluorescence intensity (a.u.).
In the case of “AGACTTAATTGTAACTGTGTACTACTACGAGCTTAATCAGCGGAGTCACCTAGTGCAG”, the binding signal is reported as 28400 fluorescence intensity (a.u.).
In the case of “GGGTTTCAATCATTTAGGTGGACGTCCACTCATTTATTGCCGGAGTCACCTAGTGCAG”, the binding signal is reported as 16200 fluorescence intensity (a.u.).
With “CACCAATCACATTAATATGATAATTCATTCACCTACCTCGCGGAGTCACCTAGTGCAG” the binding signal was 39700 fluorescence intensity (a.u.).
In the case of “CTAATTAGTTTTGGTTAGTACTTATAATTTTGTCCTAATGCGGAGTCACCTAGTGCAG”, the binding signal is reported as 15700 fluorescence intensity (a.u.).
In the case of “CTAATTACTATCCATCATGTTTCTGTGGACGCGCGGCTCACGGAGTCACCTAGTGCAG”, the binding signal is reported as 9700 fluorescence intensity (a.u.).
With “TGAATAATTGACAATTTAACCAGACCATTAATTAATTGTTCGGAGTCACCTAGTGCAG” the binding signal was 62400 fluorescence intensity (a.u.).
For “CCATCGTAATTGATCGAAAACTGACAACATGTTAGGGTTGCGGAGTCACCTAGTGCAG”, the binding signal was 12700 fluorescence intensity (a.u.).
With “AAAGTAATTAGTGTTTTCTTGATTAGTCTTTTCCTTGTATCGGAGTCACCTAGTGCAG” the binding signal was 42700 fluorescence intensity (a.u.).
For “TATGATTAAAATTGTTTTGAACCATTGCACGCACCAGCATCGGAGTCACCTAGTGCAG”, the binding signal was 18500 fluorescence intensity (a.u.).
With “AAATTAATTAATACAATATATTCCTGCATGCCCTGTATAACGGAGTCACCTAGTGCAG” the binding signal was 23800 fluorescence intensity (a.u.).
“CCAAATTTGATTGGCATCTCAAAACTGTCGTATAATTGGGCGGAGTCACCTAGTGCAG” was tested, and the binding signal was 65500 fluorescence intensity (a.u.).
“CAGCTGTTCTAATGATTTGAGATATATCAAACTTGTCAAACGGAGTCACCTAGTGCAG” was tested, and the binding signal was 3250 fluorescence intensity (a.u.).
For “GATAACTGGATTCATCTGTCTCCTCAACGTGTGGTCTGTACGGAGTCACCTAGTGCAG”, the binding signal was 19900 fluorescence intensity (a.u.).
In the case of “CGAATTAACTAGATCATATTACTCTTTCATGCAATAAACACGGAGTCACCTAGTGCAG”, the binding signal is reported as 4320 fluorescence intensity (a.u.).
With “GACTCTATCTAGAAATTAAATTTAATCAACACATGTAAGTCGGAGTCACCTAGTGCAG” the binding signal was 12800 fluorescence intensity (a.u.).
In the case of “ACGAATCTATTGAGCCTAATTAATTCATAATTAGTCTATGCGGAGTCACCTAGTGCAG”, the binding signal is reported as 14600 fluorescence intensity (a.u.).
For “TATAACTAAAATTATATTTGTAAGTTTAGTTGATATGACACGGAGTCACCTAGTGCAG”, the binding signal was 6390 fluorescence intensity (a.u.).
For “TTGACATAATATAATCATGTGATATCTTATTGTAAAGATTCGGAGTCACCTAGTGCAG”, the binding signal was 10400 fluorescence intensity (a.u.).
In the case of “AATATTTATGTTAATTATATATAGCTAATTATGATAATAGCGGAGTCACCTAGTGCAG”, the binding signal is reported as 18800 fluorescence intensity (a.u.).
In the case of “ACTTGTATATTTGTGGATTGATACATTACATATTGATCTACGGAGTCACCTAGTGCAG”, the binding signal is reported as 5160 fluorescence intensity (a.u.).
For “AAATGTGATTTTGTAATTTCCCCTTTGAATTTTCATCAAACGGAGTCACCTAGTGCAG”, the binding signal was 8970 fluorescence intensity (a.u.).
In the case of “CCCTTGATTTACTTGATAATTTGTTATAGGTCCCTATCCCCGGAGTCACCTAGTGCAG”, the binding signal is reported as 53400 fluorescence intensity (a.u.).
With “TGTCACAAATCTAATGGTATAATTAGTTCATAGTTCGGATCGGAGTCACCTAGTGCAG” the binding signal was 8340 fluorescence intensity (a.u.).
For “AACATGGAGAATATGCTAATTAGTAAAACATGTTGAAGTGCGGAGTCACCTAGTGCAG”, the binding signal was 3290 fluorescence intensity (a.u.).
In the case of “TTGCTAATTAATTTATGTTAATTAGTAGCTAACCTAGCTGCGGAGTCACCTAGTGCAG”, the binding signal is reported as 65200 fluorescence intensity (a.u.).
In the case of “GGAAAATGCTCTAATGATTGTTATGGAGTTTATCTGTAATCGGAGTCACCTAGTGCAG”, the binding signal is reported as 5570 fluorescence intensity (a.u.).
